# From PubChem
# This excerpt belongs to a sample that is enriched for hits.
# G9a inh – inhibitors of human histone lysine methyltransferase G9a; G9a H3K9 monomethylation, AlphaScreen, 2 h; Potency, µM (top dose mostly 102 µM), most hits filed as inhibitors; 350,000 compounds, 8.8% hits; AID 504332; note: nearly all actives have a fitted effect of over 75% in size
#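 AlphaScreen detection with an anti-monomethyl H3K9 antibody quantified product after a 2 h room-temperature reaction containing 500 nM biotinylated H3K9 peptide, 20 µM SAM and 20 nM enzyme, which had been preincubated 15 min with compound.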
# ALOX12 inh – blocks human arachidonate 12S-lipoxygenase; P18054; purified 12hLO, xylenol orange hydroperoxide absorbance; AID 1671190; Potency, µM (highest dose often 108 µM), hits mostly inhibitors; 580,000 compounds, 1.1% hits
# Target sequence (P18054 whole entry, looked up): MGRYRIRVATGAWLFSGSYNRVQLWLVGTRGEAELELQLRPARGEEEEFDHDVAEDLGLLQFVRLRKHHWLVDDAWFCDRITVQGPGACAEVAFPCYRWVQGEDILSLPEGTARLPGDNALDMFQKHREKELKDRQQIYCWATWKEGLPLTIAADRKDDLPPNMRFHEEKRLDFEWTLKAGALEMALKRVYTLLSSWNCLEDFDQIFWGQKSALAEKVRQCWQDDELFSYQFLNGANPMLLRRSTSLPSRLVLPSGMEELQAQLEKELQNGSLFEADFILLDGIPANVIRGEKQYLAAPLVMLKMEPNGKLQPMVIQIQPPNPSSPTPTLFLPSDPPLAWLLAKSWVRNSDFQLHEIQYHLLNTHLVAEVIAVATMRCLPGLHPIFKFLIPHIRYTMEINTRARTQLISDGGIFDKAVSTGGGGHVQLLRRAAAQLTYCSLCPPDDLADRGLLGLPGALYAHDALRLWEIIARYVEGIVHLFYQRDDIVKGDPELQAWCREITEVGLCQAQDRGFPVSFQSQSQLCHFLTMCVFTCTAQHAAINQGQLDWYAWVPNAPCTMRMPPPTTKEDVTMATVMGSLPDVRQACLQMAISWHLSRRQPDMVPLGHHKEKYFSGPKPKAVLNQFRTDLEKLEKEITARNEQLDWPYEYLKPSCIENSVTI
#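 Purified human 12hLO (150 nM final) in 25 mM Hepes, 0.01% Triton X-100, pH 7.0 was preincubated 15 min at room temperature with compound. Then 40 uM arachidonic acid was added, 30 min. Hydroperoxide was read by Fe-XO absorbance ratio 573/405 nm.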
# VDR inh – inhibitors of human vitamin D receptor; P11473; AID 504847; VDR-SRC2-3 peptide fluorescence polarization, 2 h; Potency, µM, actives largely listed as inhibitors; 400,000 compounds, 0.93% hits
#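 Fluorescence polarization assay of small-molecule disruption of VDR binding to coregulator peptide SRC2-3. Compounds and controls pin-transferred, then read after 2 h incubation at ambient room temperature.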
# Glioma ERSR ind – ER stress response induction in glioma; U87-MG GRP78 promoter luciferase reporter, 16 h; AID 602332; 420,000 compounds, 0.02% hits; Potency, µM, actives largely listed as activators; note: series mostly up to about 76 µM; nearly all actives have a fitted effect of over 35% in size
#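 Stably transfected U87-MG human glioma cells carrying a GRP78-based luminescent sensor were seeded at 1000 cells/well, pin-dosed with compounds and incubated 16 h. Luciferase reagent was then added, and end-point luminescence was read after 10 min at room temperature.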
# Sfp PPTase inh – inhibitors of Bacillus subtilis Sfp phosphopantetheinyl transferase. Q9F4F7. Biochemical Sfp PPTase activity, qHTS. Potency, µM, most hits filed as inhibitors. 310,000 compounds, 3.5% hits;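 note: the enzyme is Sfp with the accession as filed and its product quenches rhodamine fluorescence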
#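 Step 1, compound plus 15 nM Sfp-PPTase, 15 min, room temperature. Step 2, add rhodamine-CoA (5 uM) and BHQ-2-YbbR (12.5 uM). Step 3, read 525/598 nm fluorescence at 0 and 30 min.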
# USP1-UAF1 confirm – validation of human USP1/UAF1 inhibitors; AID 540327; 50 compounds, 50% hits; Potency, µM (titrated, usually from 114 µM), most hits filed as inhibitors; shares compounds with VDR inh; Ub-Rhodamine cleavage, fluorescence kinetic read
# VDR inh confirm – confirmation of human vitamin D receptor inhibitors | 840 compounds, 89% hits | VDR-coactivator inhibition assay, qHTS confirmation | Potency, µM, actives largely listed as inhibitors | shares compounds with VDR inh
# VDR FP – VDR (human) coactivator binding inhibition, fluorescein polarization; 840 compounds, 48% hits; Potency, µM (top dose mostly 57.1 µM), hits mostly inhibitors; shares compounds with VDR inh; VDR-coactivator binding, fluorescein fluorescence polarization
# VDR bla reporter – VDR (human) inhibition, cell-based beta-lactamase validation; shares compounds with VDR inh; 840 compounds, 23% hits; AID 602202; VDR beta-lactamase reporter cells, FRET ratio; cells co-treated with VDR agonist LG190178; Potency, µM (doses to about 46.1 µM), hits mostly inhibitors
# VDR viability – cytotoxic in counter-screen for VDR inhibitors; Potency, µM (titrated, usually from 48.3 µM), usual class: cytotoxic; shares compounds with VDR inh; 840 compounds, 18% hits; AID 602204; cytotoxicity counter-screen, cell viability, qHTS; note: nearly all actives have a fitted effect of over 75% in size
# Numbers stand for hits; n = inactive; u = inconclusive; x = not tested or not shown; ! = not confirmed by another sample; [ ] = remark or other dose. Calls come from the whole dose curve; as a rule, active = well fitted curve in the direction sought with a large enough effect; inconclusive = small, poorly fitted or top-dose-only effect, or another doubt; inactive = no such curve, though single readings can be large; an effect the other way counts as inactive or inconclusive.
SMILES,G9a inh,ALOX12 inh,VDR inh,Glioma ERSR ind,Sfp PPTase inh,VDR inh confirm,VDR FP,VDR bla reporter,VDR viability,others
COc1cc(/C=C2/N=C(C3CCCCC3)OC2=O)cc(OC)c1OC,n,n,40µM,n,u,17,14µM,n,n,
CSc1nnc(NC(=O)c2nc(S(=O)(=O)Cc3ccccc3)ncc2Cl)s1,50µM,n,u,n,n,10,8.9µM,5.2µM,27µM,
CCCc1noc(COc2ccc3c(C)cc(=O)oc3c2)n1,x,n,x,x,x,x,x,x,x,
O=C(/C=C/c1cccc([N+](=O)[O-])c1)c1cccs1,n,n,u,u,n,5.6,7.9µM,n,u,
CC(C)c1nnc(NC(=O)c2nc(S(=O)(=O)Cc3ccccc3)ncc2Cl)s1,8.9µM,u,16µM,n,n,9.5,7.9µM,6.5µM,15µM,
CCN(CC)S(=O)(=O)c1cc(NC(=O)c2ccc3c(c2)NC(=O)C(C)S3)ccc1C (stereo not drawn),1µM,u,79µM,n,x,21,u,u,u,
O=[N+]([O-])c1ccc(S(=O)(=O)c2cccc(C(F)(F)F)c2)nc1,x,x,28µM,n,x,6.7,u,16µM,u,
CC(=O)c1ccc(OCC(=O)c2ccc(-c3ccccc3)cc2)cc1,n,n,n,n,n,x,x,x,x,
Cc1nc(NC(=O)c2ccc(Cl)cc2)sc1Cc1ccc2c(c1)OCO2,8.9µM,u,79µM,n,20µM,u,u,n,u,
CC1(C)CCC2=C(O1)c1ccccc1C(=O)C2=O,14µM!,u,8.9µM,n,63µM!,14,11µM,u,24µM!,USP1-UAF1 confirm=8.3µM
CC(NC(=O)C1CCN(C(=O)C(C)(C)C)CC1)C1CC1 (stereo not drawn),x,n,x,x,x,x,x,x,x,
O=C1C(Cl)=C(NS(=O)(=O)c2ccc([N+](=O)[O-])cc2)C(=O)c2ccccc21,n,u,22µM,n,n,6,u,u,u,
N#Cc1c(NC(=O)Cn2nc(C(F)(F)F)c3c2CCCC3)sc2c1CCC2,2.8µM,u,79µM,n,u,6.7,u,n,n,
Cc1ccc(C(c2sc3nc(-c4ccco4)nn3c2O)N2CCN(c3ccc(F)cc3)CC2)cc1 (stereo not drawn),n,n,n,n,x,x,x,x,x,
COCCNC(=O)/C(C#N)=C\c1ccc(CNC(=O)C(=O)Nc2ccc(C)c(C)c2)o1,n,n,n,n,n,x,x,x,x,
Cc1ccc(C2(C)NC(=O)N(CC(=O)Nc3nc(-c4ccccn4)cs3)C2=O)cc1 (stereo not drawn),n[0.501 µM],u,u,n,x,11,u,u,n,
Cc1ccc(C2C(C#N)=C(N)Oc3c2oc(CO)cc3=O)cc1C (stereo not drawn),x,n,x,x,x,x,x,x,x,
O=C(c1ccc(Cn2nnc3ccccc32)cc1)N1CCN(S(=O)(=O)c2ccccc2)CC1,x,n,x,x,x,x,x,x,x,
O=c1c2ccccc2sc2ccc(Br)cc12,x,n,x,x,x,x,x,x,x,
FC(F)(F)c1cccc(Sc2nc(-c3ccccc3)nnc2C(F)(F)F)c1,n[12.7 µM],n,32µM,n,n,15,u,u,u,
O=C(N[C@@H](Cc1ccccc1)C(=O)CCl)OCc1ccccc1,15µM,n,5.6µM,n,x,x,x,x,x,USP1-UAF1 confirm=26µM
CCOc1ccc(-n2c(=S)sc3c(=O)n(-c4ccccc4)c(SC)nc32)cc1,n,n,u,n,n,x,x,x,x,
COCCNc1ncccc1-c1cc(-c2ccccc2)nc2c(C)noc12,x,n,x,x,x,x,x,x,x,
Cc1sc(NC(=O)COc2ccccc2)c(C#N)c1C,10µM,u,50µM,n,22µM,24,u,n,n,
CN(Cc1cccc(C(F)(F)F)c1)C(=O)c1ccccc1F,x,n,x,x,x,x,x,x,x,
SMILES,G9a inh,ALOX12 inh,VDR inh,Glioma ERSR ind,Sfp PPTase inh,VDR inh confirm,VDR FP,VDR bla reporter,VDR viability,others
CCCCCCCOc1ccc(C2(C)NC(=O)NC2=O)cc1 (stereo not drawn),n,u,n,n,n,x,x,x,x,
ClC(Cl)(c1nnnn1-c1ccccc1)c1nnnn1-c1ccccc1,0.56µM,u,3.5µM,n,2.8µM,3.4,u,u,16µM,
Cc1ccc(C(=O)N/C(=C\c2sccc2C)C(=O)NCc2ccco2)cc1,n,n,n,n,n,x,x,x,x,
CCCC(=O)Nc1ccc(-c2nc3ccc(C)cc3o2)cc1,x,n,x,x,x,x,x,x,x,
CC(C)(C)c1cc(C(c2cccnc2)N2CCN(CCO)CC2)cc(C(C)(C)C)c1O (stereo not drawn),10µM,u,25µM,n,20µM,3.8,4µM,16µM,u,
CCOC(=O)c1c(N)sc(N)c1C(=O)OCC,3.2µM,50µM,8.9µM,n,u,4.7,8.9µM,n,n,
CN(Cc1ccccc1F)C1CCc2ccccc21 (stereo not drawn),x,n,x,x,x,x,x,x,x,
CCN(CC)c1ccc(N=Cc2ccc([N+](=O)[O-])o2)cc1,2.5µM,u,u,n,28µM,7.9,n,n,n,
COc1ccc(/C=C/C(=O)NC(=S)NNC(=O)c2cccnc2)cc1OC,n[12.7 µM],n,n,n,n,x,x,x,x,
CS(=O)c1ccccc1O (stereo not drawn),n,n,n,n,n,x,x,x,x,
Cc1sc2ccccc2[n+]1CCc1ccccc1,x,x,x,n,x,11,7.9µM,n,n,
O=[N+]([O-])c1c(NCCCO)cc(Sc2ccc(Cl)cc2)c2nonc12,u,n,u,n,n,6.3,7.1µM,23µM,u,
CCCCCc1ccc(OC(=O)c2ccc(Cl)cc2)cc1,x,n,x,x,x,x,x,x,x,
N#CC1=C(N)Oc2ccc3ccc(O)cc3c2C1c1cccnc1 (stereo not drawn),n,n,n,n,n,x,x,x,x,
CC(=O)Oc1oc(-c2ccccc2)nc1C=Nc1ccccc1,50µM,n,40µM,n,n,11,13µM,n,n,
O=C1Nc2ccc(Br)cc2/C1=C/C(=O)c1ccc2c(c1)OCO2,10µM,u,40µM,n,56µM,u,u,u,u,
COc1cc(/C=C2\C(=O)N(c3ccc(S(N)(=O)=O)cc3)N=C2C)ccc1OC(=O)c1ccco1,u,u,u,n,u,10,3.5µM,n,n,
O=C1Nc2ccc(Br)cc2C1=Nc1cccnc1,n[12.7 µM],n,25µM,n,n,9.5,n,n,u,
CC(c1ccc(F)c(F)c1)N(C)CCS(=O)(=O)CCC(N)=O (stereo not drawn),x,n,x,x,x,x,x,x,x,
Cc1ccc(C(=O)c2no[n+]([O-])c2C(=O)c2ccc(C)cc2)cc1,40µM,n,u,u,u,10,18µM,6.5µM,13µM,
